# From PubChem BioAssay
# Activity calls are given as the source filed them. Unless noted, no rule for the calls is given here.
# What was measured:
# [1] = test system: Wnt5a (protein binding on small-molecule microarray); experiment: small molecules binding Wnt5a protein – biophysical, small-molecule microarray, 635/667 nm fluorescence, primary screen (AID 1142); conditions: 635 nm fluorescence, higher = more signal;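 also: fluorescence read at 667 nm with signal to noise per printed feature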
# [2] = ATP-based viability of Huh7 replicon cells – cell-based, CellTiter-Glo luminescence, basal, 48 h, cytotoxicity control for HCV replication inhibitor project, primary screen (AID 1143); conditions: higher = more signal, called active from +8 up or from −8 down;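 also: Huh7 hepatoma cells carrying a hepatitis C replication reporter with no stimulus; test concentration not given here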
# [3] = Pseudomonas biofilm growth suppression – PAO1 strain, BacTiter-Glo luminescence, LB-PBS, primary screen (AID 1144); conditions: P. aeruginosa PAO1 biofilm, 12 h, higher = more signal
# [4] = basal CRE-LacZ reporter activity in PC12 – cell-based, unstimulated, primary screen (AID 1145); conditions: no forskolin, luminescence, 4.5 h, higher = more signal, called active from +8 up or from −8 down
# [5] = forskolin-driven CRE-LacZ activity in PC12 – cell-based, CRE-LacZ reporter, forskolin-stimulated, primary screen (AID 1146); conditions: luminescence, 4.5 h, higher = more signal, called active from +8 up or from −8 down;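 also: PC12 cells with 6xCRE LacZ reporter stimulated by forskolin 10 µM; beta-galactosidase reporter signal reflecting CREB driven transcription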
# [6] = target: Streptavidin (Streptomyces avidinii) (UniProt P22629); experiment: compounds binding control protein streptavidin – biophysical, small-molecule microarray, 635/667 nm fluorescence, artefact control for SMM compound annotation, primary screen (AID 1147); conditions: higher = more signal;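 also: signal reflects streptavidin binding to arrayed compounds as a control protein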
# Chain of Streptavidin (Streptomyces avidinii) (P22629 whole entry, looked up): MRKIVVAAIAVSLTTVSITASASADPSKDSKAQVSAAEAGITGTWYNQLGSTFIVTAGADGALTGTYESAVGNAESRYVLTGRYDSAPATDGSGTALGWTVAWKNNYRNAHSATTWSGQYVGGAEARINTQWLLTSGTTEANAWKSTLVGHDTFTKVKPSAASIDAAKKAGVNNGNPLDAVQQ
# [7] = probe aInhba binding on compound microarray – biochemical, small-molecule microarray, 635/667 nm fluorescence, primary screen (AID 1148); conditions: higher = more signal;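 also: score merges 667nm spot fluorescence with signal-to-noise for antibody binding to printed compounds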
# [8] = target: Torsin-1A (Homo sapiens) (UniProt O14656); experiment: TOR1A wild-type binding on microarray – cell lysate, small-molecule microarray, lysate, 635/667 nm, primary screen (AID 1149); conditions: COS7 hTOR1A-WT lysate, 635 nm fluorescence, higher = more signal
# Chain of Torsin-1A (Homo sapiens) (O14656 whole entry, looked up): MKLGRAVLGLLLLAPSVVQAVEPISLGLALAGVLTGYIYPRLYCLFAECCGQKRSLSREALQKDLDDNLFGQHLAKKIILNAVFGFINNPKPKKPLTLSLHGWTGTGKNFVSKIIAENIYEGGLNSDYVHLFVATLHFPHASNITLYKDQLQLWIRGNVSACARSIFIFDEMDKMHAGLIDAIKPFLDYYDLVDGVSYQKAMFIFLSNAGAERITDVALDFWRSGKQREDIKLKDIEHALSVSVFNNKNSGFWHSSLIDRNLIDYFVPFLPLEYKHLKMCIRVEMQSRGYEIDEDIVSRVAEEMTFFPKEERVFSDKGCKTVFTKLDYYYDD
# [9] = target: Torsin-1A (Homo sapiens) (UniProt O14656); experiment: torsin A mutant lysate binding on microarrays – cell lysate, small-molecule microarray, COS7 lysate, 635/667 nm fluorescence, primary screen (AID 1150); conditions: COS7 hTOR1A mutant lysate, 635 nm fluorescence, higher = more signal;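 also: score pools 667 nm emission and signal to noise measuring lysate protein binding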
# [10] = test system: Sonic hedgehog protein (Shh); experiment: Sonic hedgehog microarray binding compounds – biochemical, small-molecule microarray, 635/667 nm fluorescence, primary screen (AID 1151); conditions: 635 nm fluorescence, higher = more signal;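 also: Shh protein binding to compounds spotted on small-molecule microarray slides; score combines spot fluorescence intensity with signal-to-noise across triplicate slides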
# [11] = optical density shifts of acrAB sulA E. coli – strain DRC41, OD650, 48 h, E. coli filamentation inducer project, primary screen (AID 1152); conditions: higher = more signal, called active from +8 up or from −8 down;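 also: E. coli MC1000 strain DRC41 lacking acrAB efflux pump and sulA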
# [12] = probe aLefty1 binding on compound microarray – biochemical, small-molecule microarray, 635/667 nm fluorescence, primary screen (AID 1153); conditions: higher = more signal;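 also: score merges spot fluorescence with signal-to-noise ratio from the scanned slide images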
# [13] = plasmodial surface anion channel blockers, osmotic lysis – cell-based, P. falciparum Indochina, OD700, 1 h, primary screen (AID 1154); conditions: P. falciparum Indochina infected RBC osmotic lysis, higher = more signal, called active from +8 up or from −8 down
# [14] = plasmodial surface anion channel blockers, osmotic lysis – cell-based, P. falciparum Indochina, OD700, 2 h, primary screen (AID 1155);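 also: lysis reports solute entry through the parasite surface anion channel PSAC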; conditions: P. falciparum Indochina infected erythrocytes, higher = more signal, called active from +8 up or from −8 down
# [15] = changes in parasitized red cell lysis, either direction – P. falciparum Indochina, OD700, 3 h, PSAC antagonist project, primary screen (AID 1156); conditions: P. falciparum-infected erythrocytes, osmotic lysis, higher = more signal, called active from +8 up or from −8 down
# [16] = plasmodial surface anion channel blockers, osmotic lysis – cell-based, P. falciparum Indochina, OD700, 18 h, primary screen (AID 1157); conditions: P. falciparum Indochina infected erythrocytes, osmotic lysis OD700, 18 h; higher = more signal, called active from +8 up or from −8 down
# [17] = S6 kinase pathway phospho-S6 level changes – cell-based, A549, cytoblot, luminescence, serum-stimulated, primary screen (AID 1158); conditions: 5 h, higher = more signal;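 also: serum-stimulated A549 lung adenocarcinoma cells; signal is phosphorylated S6 detected by cytoblot immunostaining with HRP secondary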
# [18] = target: NADPH oxidase 2 (Homo sapiens) (UniProt P04839); experiment: compounds shifting NOX2 Amplex Red fluorescence – cell-based, HEK293-NOX2, PMA-stimulated, NOX inhibitor project, primary screen (AID 1159); conditions: 45 min, higher = more signal, called active from +8 up or from −8 down; also: test concentration not given here
# Chain of NADPH oxidase 2 (Homo sapiens) (P04839 whole entry, looked up): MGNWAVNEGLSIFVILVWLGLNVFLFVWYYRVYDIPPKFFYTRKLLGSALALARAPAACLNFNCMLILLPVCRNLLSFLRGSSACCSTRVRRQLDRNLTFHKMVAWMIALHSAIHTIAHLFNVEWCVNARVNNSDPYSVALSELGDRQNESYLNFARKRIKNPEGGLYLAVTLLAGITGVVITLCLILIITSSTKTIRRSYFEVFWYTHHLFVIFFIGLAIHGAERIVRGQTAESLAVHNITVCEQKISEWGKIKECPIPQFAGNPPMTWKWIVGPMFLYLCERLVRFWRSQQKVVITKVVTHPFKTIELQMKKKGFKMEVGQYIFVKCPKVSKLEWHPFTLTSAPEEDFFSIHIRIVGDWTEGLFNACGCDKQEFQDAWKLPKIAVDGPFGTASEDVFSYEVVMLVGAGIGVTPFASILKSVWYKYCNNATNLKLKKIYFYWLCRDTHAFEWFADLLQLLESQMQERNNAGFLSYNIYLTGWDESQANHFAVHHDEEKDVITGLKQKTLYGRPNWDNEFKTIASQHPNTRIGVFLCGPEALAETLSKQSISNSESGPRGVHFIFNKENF
# [19] = target: NADPH oxidase 4 (Homo sapiens) (UniProt Q9NPH5); experiment: compounds shifting NOX4 Amplex Red fluorescence – cell-based, HEK293-NOX4, tetracycline-induced, NOX inhibitor project, primary screen (AID 1160); conditions: HEK293-NOX4, Amplex Red H2O2 fluorescence, 45 min; higher = more signal, called active from +8 up or from −8 down
# Chain of NADPH oxidase 4 (Homo sapiens) (Q9NPH5 whole entry, looked up): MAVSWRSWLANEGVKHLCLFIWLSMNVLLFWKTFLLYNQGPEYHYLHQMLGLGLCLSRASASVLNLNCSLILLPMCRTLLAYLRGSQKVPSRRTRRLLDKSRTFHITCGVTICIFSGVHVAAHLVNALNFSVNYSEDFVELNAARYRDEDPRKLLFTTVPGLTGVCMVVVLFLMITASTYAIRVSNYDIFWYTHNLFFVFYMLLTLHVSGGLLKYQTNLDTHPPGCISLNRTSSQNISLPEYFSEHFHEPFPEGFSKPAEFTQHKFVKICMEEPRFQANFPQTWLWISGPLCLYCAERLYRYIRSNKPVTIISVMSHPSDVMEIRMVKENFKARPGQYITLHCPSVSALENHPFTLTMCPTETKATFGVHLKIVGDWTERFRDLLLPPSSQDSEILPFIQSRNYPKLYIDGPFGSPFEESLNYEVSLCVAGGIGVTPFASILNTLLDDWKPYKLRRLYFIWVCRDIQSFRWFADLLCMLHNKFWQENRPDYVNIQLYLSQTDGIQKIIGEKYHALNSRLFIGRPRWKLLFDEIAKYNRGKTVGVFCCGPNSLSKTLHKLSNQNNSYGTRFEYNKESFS
# [20] = target: NADPH oxidase 5 (Homo sapiens) (UniProt Q96PH1); experiment: compounds shifting NOX5 Amplex Red fluorescence – cell-based, HEK293-NOX5, NOX inhibitor project, primary screen (AID 1161); conditions: HEK293-NOX5, ionomycin, 45 min, higher = more signal
# Chain of NADPH oxidase 5 (Homo sapiens) (Q96PH1 whole entry, looked up): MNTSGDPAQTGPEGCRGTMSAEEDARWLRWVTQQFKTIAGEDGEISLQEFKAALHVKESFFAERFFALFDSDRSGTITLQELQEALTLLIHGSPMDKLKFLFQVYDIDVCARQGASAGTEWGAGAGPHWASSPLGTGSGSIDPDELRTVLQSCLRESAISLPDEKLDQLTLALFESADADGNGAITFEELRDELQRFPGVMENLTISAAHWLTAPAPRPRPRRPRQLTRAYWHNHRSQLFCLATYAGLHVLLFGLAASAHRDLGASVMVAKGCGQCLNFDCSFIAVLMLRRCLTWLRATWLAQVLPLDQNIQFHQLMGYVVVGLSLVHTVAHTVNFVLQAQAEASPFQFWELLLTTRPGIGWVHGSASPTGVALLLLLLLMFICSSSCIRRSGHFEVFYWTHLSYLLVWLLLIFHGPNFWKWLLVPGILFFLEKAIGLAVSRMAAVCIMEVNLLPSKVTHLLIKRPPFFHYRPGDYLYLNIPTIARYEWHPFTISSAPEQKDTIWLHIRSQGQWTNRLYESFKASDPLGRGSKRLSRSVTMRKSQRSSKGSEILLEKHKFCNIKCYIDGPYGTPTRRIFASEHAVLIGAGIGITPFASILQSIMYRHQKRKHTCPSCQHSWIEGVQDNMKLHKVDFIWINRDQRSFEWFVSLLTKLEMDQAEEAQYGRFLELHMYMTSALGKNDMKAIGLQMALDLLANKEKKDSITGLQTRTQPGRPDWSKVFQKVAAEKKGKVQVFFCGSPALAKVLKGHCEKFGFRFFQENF
SMILES,composite z-score [1],z-score [2],z-score [3],z-score [4],z-score [5],composite z-score [6],composite z-score [7],composite z-score [8],composite z-score [9],composite z-score [10],z-score [11],composite z-score [12],z-score [13],z-score [14],z-score [15],z-score [16],z-score [17],z-score [18],z-score [19],z-score [20]
CCCC[C@@H]1C[C@H]1[C@@H](NC(=O)C(C)(C)C)c1ccc(C(F)(F)F)cc1,-0.96,-4.27 (inactive),0.0317 (inactive),0.201 (inactive),1.44 (inactive),0.0267,-0.0405,-0.49,-0.869,-1.7,-2.06 (inactive),0.718,5.74 (inactive),0.367 (inactive),1.01 (inactive),-1.37 (inactive),2.6,-4.58 (inactive),-4.44 (inactive),-5.62
[N-]=[N+]=NCc1ccccc1[C@@H]1OC(c2ccc(OCCCO)cc2)=N[C@]1(Cc1ccccc1)C(N)=O,0.601,-1.72 (inactive),-1.85 (inactive),-1.19 (inactive),-2.1 (inactive),2.03,0.228,0.162,-0.106,-0.315,-0.451 (inactive),0.0429,21.9 (active),4.7 (inactive),2.64 (inactive),1.03 (inactive),0.929,-2.06 (inactive),0.76 (inactive),-2.22
Cc1ccc(S[C@]2(C(=O)NCCCN(C)C)CC(=O)N(Cc3ccccc3C(F)(F)F)[C@@H]2c2ccc(CO)cc2)cc1,-0.197,0.312 (inactive),1.08 (inactive),-0.295 (inactive),0.358 (inactive),-0.0283,-0.0791,-0.544,0.801,-0.548,0.674 (inactive),0.337,0.926 (inactive),0.479 (inactive),0.298 (inactive),-0.0133 (inactive),0.104,-6.22 (inactive),0.165 (inactive),0.526
COc1cc2c(cc1OC)CN(C(=O)[C@H]1[C@@H]3C(=O)O[C@@H](c4ccccc4)[C@@H](c4ccccc4)N3[C@@H](c3ccc(O)cc3)[C@]13C(=O)Nc1ccccc13)CC2,0.0185,-1.57 (inactive),-0.219 (inactive),0.358 (inactive),0.282 (inactive),-0.805,0.417,0.191,1.36,0.931,-0.444 (inactive),0.0036,0.734 (inactive),-0.397 (inactive),-0.473 (inactive),0.801 (inactive),0.0493,0.96 (inactive),0.754 (inactive),1.37
